From PubChem
Compounds with a hit are over-represented: about 3.5% of the library has one in this group of screens.
TEAD-YAP inh – TEAD-YAP interaction inhibition, primary screen, TEAD-YAP interaction inhibitor project, luminescence, HEK-TIYL cells; TEAD-Gal4/YAP UAS-luciferase luminescence; inhibition, % at 9.12 µM; 1.4% of 640,000 active; AID 1259422, 2018; in the data active = inhibition above about 32%;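 also: 0% = median of test compound wells and 100% = reference inhibitor wells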
MITF inh – MITF inhibitors, primary screen, biochemical, AlphaScreen, human | 0.91% of 650,000 active | AlphaScreen MITF homodimerization, bead proximity signal | AID 1259374, 2018 | inhibition, % at 2.6 µM; in the data active = inhibition above about 50%;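 also: 0% = vehicle wells with protein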
GPR151 ag – activators of human GPR151, primary screen, cell-based, PathHunter beta-arrestin, luminescence. PathHunter beta-arrestin GPR151 cells. 1% of 650,000 active. activation, % at 11.2 µM; in the data active = activation above about 4.9%;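 also: 0% = median of compound wells and 100% = cells with positive control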
FBW7 act – FBW7 E3 ligase activators, primary screen, biochemical, AlphaScreen, human | 0.13% of 650,000 active | F-box/WD repeat-containing protein 7 (Homo sapiens), Q969H0 | AID 1259310, 2017 | normalized activity (activation), % at 26.1 µM | AlphaScreen FBW7–phospho-cyclin E peptide binding, activator screen; in the data active = normalized activity above about 1.9%;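 also: purified mutant Fbw7 with reduced substrate affinity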
Target sequence (Q969H0 whole entry, looked up): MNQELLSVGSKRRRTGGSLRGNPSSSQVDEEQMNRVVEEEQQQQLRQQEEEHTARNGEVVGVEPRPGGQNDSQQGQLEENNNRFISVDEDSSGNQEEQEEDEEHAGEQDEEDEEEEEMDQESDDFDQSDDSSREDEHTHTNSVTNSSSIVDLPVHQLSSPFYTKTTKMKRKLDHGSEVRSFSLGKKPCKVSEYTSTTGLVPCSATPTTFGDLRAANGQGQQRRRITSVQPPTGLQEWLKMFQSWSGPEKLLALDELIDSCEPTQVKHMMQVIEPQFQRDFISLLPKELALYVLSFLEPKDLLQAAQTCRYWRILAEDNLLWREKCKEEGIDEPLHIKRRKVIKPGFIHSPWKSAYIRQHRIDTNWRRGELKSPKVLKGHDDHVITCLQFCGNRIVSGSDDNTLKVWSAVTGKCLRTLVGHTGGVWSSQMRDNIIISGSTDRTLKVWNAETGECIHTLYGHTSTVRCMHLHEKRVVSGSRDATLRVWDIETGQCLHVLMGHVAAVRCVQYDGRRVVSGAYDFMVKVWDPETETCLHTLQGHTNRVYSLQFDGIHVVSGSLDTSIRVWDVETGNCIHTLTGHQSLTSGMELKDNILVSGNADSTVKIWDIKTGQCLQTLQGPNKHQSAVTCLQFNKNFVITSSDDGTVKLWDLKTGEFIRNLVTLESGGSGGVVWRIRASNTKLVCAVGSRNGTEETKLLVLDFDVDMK
MITF confirm – MITF inhibitors, retest of hits, confirmation, biochemical, AlphaScreen, triplicate | shares compounds with MITF inh | AlphaScreen MITF homodimerization, biotin/His-MITF beads | inhibition, % at 2.6 µM | 16% of 4,700 active | AID 1259372, 2018;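 active = inhibition above a cutoff derived from the DMSO control wells, cut at about 28% in these data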;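 also: 0% = MITF dimer wells with DMSO only; inhibitors lower the bead chemiluminescence by keeping MITF from dimerizing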
AS interf DR – AlphaScreen optical interference compounds, dose response, counter-screen, biochemical, HTS; AID 1259373, 2018; shares compounds with MITF inh; 6% of 480 active; IC50, µM; AlphaScreen optical interference counterscreen, cell-free; call rule not given here
AS interf ctr – AlphaScreen optical interference compounds, counter-screen for MITF inhibitor project, biochemical, triplicate. inhibition, % at 2.6 µM. shares compounds with MITF inh. 7.6% of 4,700 active. LysRS AlphaScreen counterscreen, signal interference;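 active = inhibition above a cutoff derived from the DMSO control wells, cut at about 30% in these data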
Active calls of the source: *; · = no result shown.

SMILES | TEAD-YAP inh | MITF inh | GPR151 ag | FBW7 act | MITF confirm | AS interf ctr | others
c1ccc(Cc2nc3cnccn3c2NCc2cccs2)cc1 | -1 | -5 | 1 | 0 | · | ·
CCOC(=O)N1CC=C2C(C#N)=C(N)C(C#N)(C#N)C(c3ccsc3)C2C1 (stereo not given) | 9 | 17 | -1 | 0 | · | ·
CCOC(=O)c1c(C)oc(NC(=O)c2ccc([N+](=O)[O-])cc2Cl)c1C#N | 2 | 54* | 1 | 0 | 8 | 13
COc1ccc(-c2cnc3ccc(NCc4ccc(C)cc4C)nn23)cn1 | 1 | 6 | 0 | 0 | · | ·
CCCn1c(C)cc(/C=C(\C#N)C(=O)OCC(=O)Nc2cccc3ccccc23)c1C | -3 | 4 | 1 | 0 | · | ·
Cn1c(Sc2ccc([N+](=O)[O-])c3cnccc23)nnc1C(F)(F)F | -1 | -12 | 1 | 0 | · | ·
CN(CCc1ccccn1)Cc1ccccc1[N+](=O)[O-] | 1 | 57* | 0 | 0 | 11 | 1
COc1ccc(C2C(C(N)=O)=C(C)Nc3nnnn32)cc1OC (stereo not given) | 11 | -7 | 1 | 0 | · | ·
COc1cc(Nc2nc(-c3ccc(N4CCOCC4)nc3)ncc2C)cc(OC)c1OC | 30 | 5 | -1 | 0 | · | ·
COC(=O)c1ccc(CN2CCN(CC(=O)c3ccco3)CC2)cc1 | 1 | 70* | -2 | 0 | 5 | 19
CCC(=O)N/N=C(\C)CC(=O)Nc1cccc2c1CCCC2 | -4 | -2 | 1 | 1 | · | ·
COc1ccccc1NC(=O)CNCCN1CCOCC1 | 2 | 86* | 0 | 0 | 5 | 15
CC1CCN(CC(=O)Nc2ccc(N3CCCC3)cc2)CC1 | -7 | 55* | -1 | 0 | 13 | 13
O=C(c1ccccc1F)N1CCN(Cc2ccncc2)CC1 | 8 | 73* | 1 | 0 | -13 | -3
Oc1cccc(C(c2ccc3cccnc3c2O)N2CCCC2)c1 (stereo not given) | 18 | 39 | 1 | -1 | · | ·
CC(OC(=O)c1ccco1)C(=O)NCc1ccccc1 (stereo not given) | 1 | 22 | 0 | 0 | · | ·
CC(=O)Nc1ccc(Nc2nc(N3CCN(c4ccccn4)CC3)nc3c2ncn3-c2ccccc2)cc1 | 22 | 4 | 4 | 0 | · | ·
CCN(Cc1ccccc1)C(=O)/C=C/c1ccc(OC)cc1 | -50 | 15 | -1 | 0 | · | ·
COc1ccc(NC(=S)NCC(C)C)c(OC)c1 | 7 | 65* | 0 | 0 | 12 | 14
CCCCCn1c(N2CCCC2)nc2c1c(=O)[nH]c(=O)n2C | 4 | 7 | 0 | 0 | · | ·
CCOC(=O)N1CCN(C(=O)C2CCN(Cc3ccc(Cl)cc3)CC2)CC1 | 0 | 54* | 1 | 0 | 10 | 9
O=C(CNCc1ccccn1)Nc1ccc([N+](=O)[O-])cc1C(=O)Nc1ccccc1F | -8 | 75* | -2 | -2 | 18 | 24
CC(NC(=O)CN(C)CC(=O)Nc1ccccc1Br)c1ccccc1 (stereo not given) | -1 | 66* | 0 | 0 | -25 | 1
CCCOc1ccc(/C=N/Nc2nc(C)cc(=O)[nH]2)c(O)c1 | 86* | 34 | 2 | -1 | · | ·
COc1ccc(F)c(CN2CCC(C3(CCc4ccccc4)NC(=O)NC3=O)CC2)c1 (stereo not given) | 4 | 81* | 1 | 0 | 2 | -2
SMILES | TEAD-YAP inh | MITF inh | GPR151 ag | FBW7 act | MITF confirm | AS interf ctr | others
CCn1c(=O)cc(SCC(=O)Nc2ccccc2OC)c2ccccc21 | 6 | -5 | 2 | 0 | · | ·
Fc1ccccc1CN1CCN(Cc2c[nH]c3ccccc23)CC1 | 15 | 65* | 2 | 0 | -2 | -1
COc1ccc(OC)c(CN2CCN(S(C)(=O)=O)CC2)c1 | 12 | 60* | -1 | 0 | 11 | 11
O=C(CNC1CCCCC1)Nc1ccccc1N1CCCCC1 | 0 | 54* | -1 | 0 | 12 | 14
Cc1oc(-c2ccc(Cl)cc2)nc1CS(=O)CC(=O)NC1CCCCCC1 (stereo not given) | -12 | 8 | 0 | 0 | · | ·
CCCCNCCCOc1ccc(OCC)cc1 | 7 | 51* | 0 | 0 | 7 | 6
O=C1OC(c2cc(C3=N/C(=C\c4ccccc4)C(=O)O3)cc(C3=N/C(=C/c4ccccc4)C(=O)O3)c2)=N/C1=C\c1ccccc1 | 9 | 58* | 0 | 0 | 30* | 5
CCn1cnc2sc(C(=O)N3CCCCC3C)c(C)c2c1=O (stereo not given) | -4 | 0 | 2 | 0 | · | ·
CCCS(=O)(=O)N1CCN(C2CCCCC2)CC1 | 3 | 53* | -2 | 0 | 6 | 17
c1ccc(CN2CCN(C3CCCC3)CC2)cc1 | 15 | 75* | 0 | 0 | -5 | -10
N#Cc1ccsc1NC(=O)CNCC1CCCO1 (stereo not given) | -4 | 60* | -2 | 0 | -3 | 15
O=C(NCCc1ccccc1)C1CCN(Cc2cccnc2)CC1 | 2 | 51* | 3 | 0 | 8 | 21
COc1cc(OC)c(OC)cc1CN1CCN(Cc2cccc(Cl)c2)CC1 | -1 | 82* | -1 | 1 | 14 | 19
COc1ccc(CN2CCN(C3CCC(c4ccccc4)CC3)CC2)c(OC)c1OC (stereo not given) | 8 | 53* | 2 | 0 | 12 | 22
COCCn1c(=S)[nH]c2cc(C(=O)NCc3ccc4c(c3)OCO4)ccc2c1=O | 13 | -2 | -1 | 0 | · | ·
COC(=O)c1c(C)oc2ccc(NS(=O)(=O)c3ccc(C(C)(C)C)cc3)cc12 | 29 | 8 | 0 | 0 | · | ·
COc1ccc(/C=C(\C#N)C(=O)Oc2ccc([N+](=O)[O-])c3cccnc23)cc1 | 12 | 54* | -1 | -2 | 51* | 99*
COc1ccc(S(=O)(=O)n2c(SCC(=O)NCc3ccccc3)nc3ccccc32)cc1 | 18 | 14 | -1 | 1 | · | ·
Cc1ccc(-c2nc(-c3nonc3N)no2)cc1 | -30 | 8 | 2 | 0 | · | ·
Cc1ccc(CN2CCN(CC3CC=CCC3)CC2)cc1 (stereo not given) | 3 | 22 | 0 | 0 | · | ·
c1coc(CN2CCN(C3CCCCC3)CC2)c1 | -2 | 64* | 0 | 0 | 7 | 2
O=c1[nH]c(-c2ccco2)nc2sc3c(c12)CCCC3 | -28 | 81* | -1 | 0 | 69* | -13 | AS interf DR=>9.7
